Signal change vs control minus 3*SD hit threshold (margin above threshold, higher = more increase) data for 49 compounds are collected here from PubChem BioAssay AID1839 (Johns Hopkins Ion Channel Center, 2009).

The structures appear in SMILES notation. In all, about 2,400 compounds went through this assay and about 220 (9.2%) were called active. This excerpt belongs to a sample that is enriched for actives. Values without a mark were called inactive.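 How the source made its calls: active means signal change above the mean of dofetilide-free buffer controls plus 3 SD, so a positive margin; inactive means the rest.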

This test in a line: thallium signal changes without hERG – cell-based, CHO-K1 parental line, FluxOR thallium flux, counter-screen for hERG block protection project, confirmation (AID 1839).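 Further: compounds applied alone with no dofetilide to cells lacking hERG.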 The following applies: CHO-K1 parental cells, FluxOR thallium flux fluorescence; at 10 µM.
For `COc1ccc(OCC(=O)Nc2c3c(nn2-c2ccc(OC)cc2)CS(=O)(=O)C3)cc1`, the signal change vs control minus 3*SD hit threshold (margin above threshold, higher = more increase) was -14.9%.
`CCCCC1(O)CC(C(F)(F)F)=NN1C(=O)COc1ccccc1` (centres undefined): the signal change vs control minus 3*SD hit threshold (margin above threshold, higher = more increase) was -36.4%.
As to `C=CCN(CC=C)C(=S)NC(=O)c1ccc(OC)cc1`, the signal change vs control minus 3*SD hit threshold (margin above threshold, higher = more increase) is -14.4%.
As to `COCCn1nnnc1C(c1ccc(C(F)(F)F)cc1)N1CCOCC1` (centres undefined), the signal change vs control minus 3*SD hit threshold (margin above threshold, higher = more increase) was -34%.
On to `Cn1nc(C(=O)Nc2ccc3c(c2)OCO3)c2ccccc2c1=O`, for which the signal change vs control minus 3*SD hit threshold (margin above threshold, higher = more increase) was -35.3%.
In the case of `O=C1Nc2ccc(Br)cc2C1Cc1ccccc1F` (centres undefined), the signal change vs control minus 3*SD hit threshold (margin above threshold, higher = more increase) is -42.3%.
The same measure for `COc1cccc(OCC(=O)NNC(=O)C(=O)Nc2cccc(C)c2)c1`: 0.8% (active).
For the compound `COc1cc(Br)cc(C=Nc2cccc(C(F)(F)F)c2)c1O`, the signal change vs control minus 3*SD hit threshold (margin above threshold, higher = more increase) was -8.3%.
`O=[N+]([O-])c1ccc(CSc2nnc(SCc3ccc(Cl)cc3)s2)cc1`: the signal change vs control minus 3*SD hit threshold (margin above threshold, higher = more increase) is -24.5%.
Consider `Cc1cccc(N=Cc2cc(Br)cc(Cl)c2O)c1`, for which the signal change vs control minus 3*SD hit threshold (margin above threshold, higher = more increase) was 3.2% (active).
To `Cc1cc(Cl)ccc1OC(C)C(=O)NCCc1ccc2c(c1)OCCO2` (centres undefined) belongs -37.2%; to `Cc1ccc(C(C)NC(=S)NC2CCCCC2)cc1C` (centres undefined), 1% (active).
Consider `CC(NC(=O)c1ccc(F)cc1)c1ccc2c(c1)CCCC2` (centres undefined), for which the signal change vs control minus 3*SD hit threshold (margin above threshold, higher = more increase) is -12.8%.
On to `S=c1nc(C2CCCCC2)[nH]c2ccccc12`, for which the signal change vs control minus 3*SD hit threshold (margin above threshold, higher = more increase) is -20.4%.
As to `CCc1ccc(NC(=O)C(=O)NNC(=O)COc2cccc(OC)c2)cc1`, the signal change vs control minus 3*SD hit threshold (margin above threshold, higher = more increase) is -13.5%.
Take `COc1ccc2nc(N=Nc3c(O)ccc4ccccc34)sc2c1`: the signal change vs control minus 3*SD hit threshold (margin above threshold, higher = more increase) is 1.7% (active).
As for `Cc1ccc(CC23CN4CCN(CC(C4)C2O)C3)c(C)c1` (centres undefined), the signal change vs control minus 3*SD hit threshold (margin above threshold, higher = more increase) is -14.8%.
The same measure for `CCOC(=O)N1CCN(C(=O)c2ccc(C)c(S(=O)(=O)Nc3ccccc3)c2)CC1`: -15%; for `O=C1NC(=S)S/C1=C\c1ccc2ccccc2c1`: 30.2% (active).
Take `Cc1ccc(C(=O)NNc2cc(N3CCCC3)nc(N3CCCC3)n2)cc1`: the signal change vs control minus 3*SD hit threshold (margin above threshold, higher = more increase) is -21.8%.
Turning to `Cc1nn(C)c(C(=O)NC(=S)Nc2ccc([N+](=O)[O-])cc2)c1Cl`, the signal change vs control minus 3*SD hit threshold (margin above threshold, higher = more increase) is -13.2%.
The same measure for `CCC1CCc2c(sc(NC(=O)C3CC=CCC3C(=O)O)c2C#N)C1` (centres undefined): -5.5%.
The same measure for `Oc1c(Cl)cc(CN2CCCCC2)c2cccnc12`: -25.2%; for `CCOC(=O)C1=C(N)Oc2cc(O)ccc2C1c1cccnc1` (centres undefined): -22.5%; for `O=C(NC(=S)Nc1ccccc1N1CCCCC1)c1cccs1`: -17.4%.
In the case of `CCCCNC(=S)NNC(=O)c1ccc2c(c1)OCO2`, the signal change vs control minus 3*SD hit threshold (margin above threshold, higher = more increase) was -29.2%.
Regarding `COC(=O)C1=C(C)N(CC2CCCO2)C(=O)/C1=C\c1ccc(O)cc1` (centres undefined), the signal change vs control minus 3*SD hit threshold (margin above threshold, higher = more increase) is -14.9%.
With `COc1ccc(-c2csc(NC(=S)NC(=O)c3ccco3)n2)cc1Br`, the signal change vs control minus 3*SD hit threshold (margin above threshold, higher = more increase) was -15.8%.
To `COc1ccc(CCNS(=O)(=O)c2csc(C(N)=O)c2)cc1OC` belongs -34.6%; to `Cc1ccc(C(=O)CC(=O)c2ccccc2C)c(O)c1`, -34%.
Take `Cc1cc(S(=O)(=O)Nc2ccc(C(=O)N3CCN(C(=O)c4ccco4)CC3)cc2)ccc1F`: the signal change vs control minus 3*SD hit threshold (margin above threshold, higher = more increase) is -12.4%.
As for `CCOC(=O)N1CCN(C(=O)CCn2c(=S)[nH]c3ccsc3c2=O)CC1`, the signal change vs control minus 3*SD hit threshold (margin above threshold, higher = more increase) was -14.4%.
In the case of `C=CCNC(=S)NC(=O)c1ccc(C)c(Br)c1`, the signal change vs control minus 3*SD hit threshold (margin above threshold, higher = more increase) is -26.8%.
As to `CC1=NN(C(=O)c2ccccc2Br)C(O)(c2ccc(Cl)cc2)C1` (centres undefined), the signal change vs control minus 3*SD hit threshold (margin above threshold, higher = more increase) is -36.1%.
Consider `O=C(N/N=C/c1ccc(Sc2ccccn2)o1)c1cc2ccccc2cc1O`, for which the signal change vs control minus 3*SD hit threshold (margin above threshold, higher = more increase) is -17.7%.
`Cc1ccc(NC(=O)c2ccc3c(c2)OCO3)cc1Cl`: the signal change vs control minus 3*SD hit threshold (margin above threshold, higher = more increase) is -25.4%.
In the case of `Cc1cc(S(=O)(=O)N2CCOCC2)ccc1OCC(=O)NCc1ccco1`, the signal change vs control minus 3*SD hit threshold (margin above threshold, higher = more increase) is -27.2%.
With `Cc1ccc(SCc2ccc(C(=O)N3CCCC3)cc2)cc1`, the signal change vs control minus 3*SD hit threshold (margin above threshold, higher = more increase) is -17%.
As for `CCOc1ccc2nc(/N=C/c3nc(-c4ccccc4)oc3O)sc2c1`, the signal change vs control minus 3*SD hit threshold (margin above threshold, higher = more increase) was -18.5%.
To `COc1ccc(NC(=S)NC(=O)c2ccc(Br)o2)cc1` belongs -13.4%.
To `Cc1cccc(NC(=O)C(=O)NNC(=O)c2ccc(C(C)(C)C)cc2)c1` belongs 44.5% (active); to `O=C(NC(=S)N1CCCC(C(F)(F)F)C1)c1ccc(F)cc1` (centres undefined), 4.7% (active).
To `COc1ccccc1NC(=O)C(=O)NNC(=O)c1ccco1` belongs 6.5% (active).
Regarding `O=C1CC(O)(C(F)(F)F)Oc2c1ccc1ccccc21` (centres undefined), the signal change vs control minus 3*SD hit threshold (margin above threshold, higher = more increase) was -3%.
`COC(=O)c1sc(NC(=S)NC(=O)c2ccccc2C)nc1C`: the signal change vs control minus 3*SD hit threshold (margin above threshold, higher = more increase) is -2.6%.
To `CC(C)Cn1c(=S)[nH]c2cc(Cl)ccc21` belongs -22.1%; to `S=C(N/N=C/c1ccccc1Cl)Nc1cccc(Cl)c1Cl`, -4.6%.
To `S=c1[nH]c2cc(Cl)ccc2s1` belongs 38.9% (active).
For the compound `CCOC(=O)C1=C(O)/C(=C/c2ccc(OCC(=O)O)c(OC)c2)SC1=Nc1ccc(OCC)cc1`, the signal change vs control minus 3*SD hit threshold (margin above threshold, higher = more increase) is -28.1%.
